In the library only some 2.6% were active in any assay of this set; here they are far more common.
PME-1 primary: PME-1 inhibitors via competitive probe labeling, primary screen, biochemical, fluorescence polarization, FP-Rh probe, HTS. Protein phosphatase methylesterase 1 (Homo sapiens), Q9Y570. recombinant PME-1. inhibition, % at 5.9 µM. actives 0.53% (n = 320,000);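 active = inhibition above the campaign mean of all compounds plus 3 SD, cut at about 26% in these data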;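 also: competitive labeling of PME-1 active site by serine hydrolase directed probe; 0% = PME-1 with DMSO and 100% = wells lacking PME-1 enzyme; inhibitors block probe labeling so polarization falls and inhibition rises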
Fam108B counter: mouse Fam108B serine hydrolase inhibitors, primary screen, counter-screen for RBBP9 inhibitor project, biochemical, fluorescence polarization. recombinant Fam108B, FP-Rh probe fluorescence polarization. actives 0.33% (n = 300,000). AID 1947, 2009. inhibition, % at 9.51 µM;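 active = inhibition above the screen mean inhibition plus 3 SD, computed separately per campaign, cut at about 18% in these data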;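 also: inhibitors lower polarization as less probe binds the enzyme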
PRMT1 FP inh: PRMT1 methyltransferase inhibitors, primary screen, biochemical, fluorescence polarization; recombinant PRMT1, activity-based probe fluorescence polarization; inhibition, % at 2.79 µM; actives 1.3% (n = 370,000); Protein arginine N-methyltransferase 1 (Homo sapiens), Q99873;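 active = inhibition above about 21% made by adding two undisclosed values, limit read from the data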
PAD4 inh: human PAD4 inhibitors, primary screen, biochemical, fluorescence polarization, 1536-well format; recombinant PAD4, RCA probe fluorescence polarization; inhibition, % at 6.36 µM; actives 0.41% (n = 330,000);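 active = percent inhibition above a cutoff equal to the mean of all tested compounds plus 3 SD, cut at about 15% in these data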;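 also: 0% = PAD4 with RCA probe and DMSO and 100% = probe without PAD4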
Target sequence (Q9UM07 whole entry, looked up): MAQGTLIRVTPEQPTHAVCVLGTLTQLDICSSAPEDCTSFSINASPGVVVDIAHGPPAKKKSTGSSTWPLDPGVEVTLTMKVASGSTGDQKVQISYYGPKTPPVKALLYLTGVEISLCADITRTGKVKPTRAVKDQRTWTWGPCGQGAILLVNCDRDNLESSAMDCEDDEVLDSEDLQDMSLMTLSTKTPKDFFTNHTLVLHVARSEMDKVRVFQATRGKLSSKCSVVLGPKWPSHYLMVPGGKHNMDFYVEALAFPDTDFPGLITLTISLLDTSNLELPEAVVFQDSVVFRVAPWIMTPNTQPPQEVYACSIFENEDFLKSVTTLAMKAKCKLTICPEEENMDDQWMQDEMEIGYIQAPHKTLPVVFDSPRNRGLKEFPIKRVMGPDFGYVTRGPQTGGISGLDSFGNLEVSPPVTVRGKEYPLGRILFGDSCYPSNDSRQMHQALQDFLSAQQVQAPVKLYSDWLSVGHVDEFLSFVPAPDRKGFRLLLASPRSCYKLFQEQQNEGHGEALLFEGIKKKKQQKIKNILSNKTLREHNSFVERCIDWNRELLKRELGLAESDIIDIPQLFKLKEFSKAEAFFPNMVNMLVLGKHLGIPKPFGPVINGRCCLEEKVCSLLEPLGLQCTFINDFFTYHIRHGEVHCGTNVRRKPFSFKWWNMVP
SIAE primary: human SIAE inhibitors, primary screen, biochemical, fluorescence polarization, FP-Rh probe, 1536-well HTS; SIAE FP-Rh probe binding; inhibition, % at 9.66 µM; actives 0.69% (n = 370,000);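 active = inhibition above a cutoff: mean of compounds within the control limits plus 3 SD of those, cut at about 17% in these data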;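 also: 0% = plate median of compound wells and 100% = probe without SIAE protein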
TCR CD3 inh: inhibitors of human TCR-CD3 interaction, primary screen, biochemical, fluorescence, TAMRA-labeled TCR probe; T-cell receptor (TCR); actives 0.37% (n = 360,000); inhibition, % at 9.4 µM; in the data active = inhibition above about 19%;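 also: recombinant mutant TCR 2C K166C tagged with TAMRA read by polarization; 0% = receptor in buffer alone and 100% = receptor with positive control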
PAD4 confirm: human PAD4 inhibitors, confirmation, biochemical, fluorescence polarization; inhibition, % at 6.36 µM; recombinant PAD4, RCA probe fluorescence polarization; shares compounds with PAD4 inh; actives 28% (n = 1,200);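 active = mean inhibition across replicates above the hit cutoff set by the earlier primary screen, cut at about 15% in these data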;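 also: inhibitors block active-site labeling by the probe so polarization falls; 0% = PAD4 with probe and DMSO and 100% = probe without PAD4 enzyme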
Numbers without * were called inactive; . = no result shown.

SMILES	PME-1 primary	Fam108B counter	PRMT1 FP inh	PAD4 inh	SIAE primary	TCR CD3 inh	PAD4 confirm
O=S(=O)(Nc1cc(Sc2cccc3cccnc23)c(O)c2ccccc12)c1ccc(F)cc1	12	6	73*	29*	10	-3	3
CCCC(=O)N1CCC[C@]2(CC[C@H](CCC(=O)OCC)O2)C1	.	.	2	.	-1	.	.
CCOC(=O)CN1C(=O)S/C(=C/c2ccco2)C1=O	-1	-1	6	-2	-2	6	.
CCc1nnc(N/N=C\c2ccc(OC(C)=O)c(OC)c2)n1N	1	2	-1	25*	5	4	0
O=S1(=O)c2ccc(N3CC[C@@H](O)C3)cc2O[C@@H]2CCN1C2	.	.	3	.	0	.	.
COc1ccccc1-c1nc(C(=O)NCC2CCCO2)cc2c1[nH]c1ccccc12 (stereo not given)	-11	-2	.	37*	.	.	33*
COC(=O)[C@]12C[C@H](CC(=O)NCc3ccc(OC)c(OC)c3)C(=O)N(Cc3ccco3)C1=C[C@H](C1CCCC1)O[C@@H]2C	.	.	5	.	0	.	.
O=C1CC(Nc2ccc(N3CCOCC3)cc2)C(=O)N1Cc1ccccc1 (stereo not given)	5	0	12	35*	18*	18	-1
CCCCN1C[C@@H]2CSCCS(=O)(=O)N2C1=O	.	.	4	.	-1	.	.
Cc1ccc(C(NC(=O)Nc2ccccn2)C(Cl)(Cl)Cl)cc1F (stereo not given)	-2	1	2	26*	2	2	2
Cc1cccc(CN2CCN(c3nc4nonc4nc3NC3CC3)CC2)c1	-3	0	3	28*	-9	2	6
C/C(=N/NC(=S)Nc1cccc(C)c1)c1cccc([N+](=O)[O-])c1	12	2	-2	-1	15	1	.
CCOc1ccc(-n2c(SCC(=O)Nc3cc4oc5ccccc5c4cc3OC)nnc2-c2cccc(Cl)c2)cc1	.	.	-11	.	4	.	.
COc1ccc(N2C(=O)CSC23C(=O)N(CC(=O)NC2CCCC2)c2ccccc23)cc1 (stereo not given)	2	0	-2	16*	-7	6	14
Cc1ccc(-n2c(SCC(=O)c3ccccc3Br)nnc2-c2ccncc2)cc1	.	.	6	.	2	.	.
COC1=C[C@H](C(=O)NCc2ccc(Br)cc2)[C@H](C)[C@@H](c2ccccc2)CC1=O	.	.	-1	.	3	.	.
COc1cc(/C=N/NC(=S)NC2CC3C=CC2C3)cc(OC)c1OC (stereo not given)	1	1	-3	3	12	-7	.
COc1cc(/C=C2\S/C(=N/S(=O)(=O)Cc3ccccc3)NC2=O)c([N+](=O)[O-])cc1OC	-3	4	7	-9	0	-8	.
COC(=O)CCCC1=CC2=CC(=O)C(C)(OC(=O)c3cccs3)C(=O)C2=CN1CCc1ccccn1 (stereo not given)	2	4	5	17*	6	12	-11
CC(C)(C)c1ccc(S(=O)(=O)NCC(=O)N2CCN(c3ncccn3)CC2)cc1	.	.	-5	.	-1	.	.
CC(=O)Nc1ccc(SCC(=O)c2ccc(Br)s2)cc1	-4	3	63*	35*	4	3	12
CC(C)C[C@H](NC1(C(=O)NCCc2c[nH]c3ccccc23)CCOCC1)C(=O)NCCCc1ccccc1	.	.	3	.	3	.	.
Cc1onc(C(=O)N2CCOCC2)c1[N+](=O)[O-]	4	1	3	22*	5	-2	19*
COc1ccccc1Nc1cc2cc(Br)ccc2c(=O)[nH]1	-6	2	5	34*	7	2	5
O=C(NCC(c1ccco1)N1CCc2ccccc21)c1ccc([N+](=O)[O-])cc1 (stereo not given)	-3	1	-1	-2	8	5	.
COc1ccc(C=Nc2cccnc2N)cc1	-3	-4	.	34*	.	.	4
COC(=O)C1CN(Cc2cn(Cc3ccccc3)nn2)CCS(=O)(=O)N1Cc1ccccc1 (stereo not given)	.	.	-1	.	2	.	.
O=c1c2cc(F)ccc2sn1-c1ccc(F)cc1	8	.	.	30*	.	.	25*
CCOC(=O)c1sc2nc(CSc3ccccc3)nc(N3CCC(C(N)=O)CC3)c2c1C	2	1	-5	40*	-20	1	-1
